# Measurements: PubChem BioAssay (EPA / NIEHS)
# Where “and” joins values, the source holds several entries; their conditions need not be identical. Identical values can stand only once. Records with an inconclusive call do not appear. A structure can be active in one record and inactive in another. Calls of active or inactive are those of the source. Rule for the calls: active = hit-call score of the fitted dose curve at least 0.9, where 1 is the maximum; inconclusive = response in the unintended direction; inactive = score below 0.9.
# How the values were obtained:
# [1] = biological target: rat Gamma-Aminobutyric Acid Type A Receptor, Non-Selective (GABAR-NonSelective), Gabra1 (gene 29705) (UniProt P62813); assay: NVS_LGIC_rGABAR_NonSelective: NovaScreen (NVS) Ligand-Gated Ion Channel Assay for rat Gamma-Aminobutyric Acid Type A Receptor, Non-Selective (GABAR-NonSelective) (AID 2283326)
# Outline: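 Radioligand displacement on rat whole-brain extract, 1 h, filter scintillation readout; signal loss fitted versus DMSO. Primary screen in duplicate at 25 uM; hits (e.g. ≥30% inhibition) retested in concentration-response up to 50 uM.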
# [2] = biological target: bovine Estrogen Receptor (ER), ESR1 (gene 407238) (UniProt P49884); assay: NVS_NR_bER: NovaScreen (NVS) Nuclear Receptor Binding Assay for bovine Estrogen Receptor (ER) (AID 2283345);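 note: actives lower the bound radioligand count which means they displace the ER ligand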
# Outline: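 Bovine uterine membranes; tritiated or iodinated radioligand; competitive displacement; 18 h; scintillation read; DMSO negative control; 25 uM duplicates, then concentration series for actives.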
# [3] = biological target: Estrogen receptor (Homo sapiens) (UniProt P03372); assay: NVS_NR_hER: NovaScreen (NVS) Nuclear Receptor Binding Assay for human Estrogen Receptor (ER) (AID 2283348)
# Outline: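 Scintillation signal from bound radioligand was measured 18 hours after chemical addition to cell-free MCF7 protein extracts, with DMSO as baseline. Activity was scored as signal loss; compounds ran first at 25 uM in duplicate.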
# [4] = biological target: Estrogen receptor (Homo sapiens) (UniProt P03372); assay: OT_ER_ERaERa_1440: Odyssey Thera (OT) 24-hour HEK293T Protein-Complementation Assay for Estrogen Receptor-alpha/-alpha Homodimer (AID 2283349);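 note: hits raise fluorescence above DMSO for agonists and antagonists alike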
# Outline: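 Protein-fragment complementation between two human ERα ligand-binding domains (aa 310-547) in stably transfected HEK293T cells was monitored after 24 h treatment, using fluorescence intensity relative to vehicle controls.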
# [5] = biological target: rat Thyrotropin Releasing Hormone Receptor (TRH), Trhr (gene 25570) (UniProt Q01717); assay: NVS_GPCR_rTRH: NovaScreen (NVS) G Protein-Coupled Receptor Assay for rat Thyrotropin Releasing Hormone Receptor (TRH) (AID 2283329);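 note: hit means lower bound tracer signal versus DMSO baseline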
# Outline: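 Test compounds are screened at 25 uM in duplicate against radioligand binding in rat forebrain membranes, with active pairs followed up over a concentration range. Detection uses filter-based radiodetection after a 4 h exposure.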
# [6] = biological target: human Peripheral-type Benzodiazepine Receptor (PBR), TSPO (gene 706) (UniProt P30536); assay: NVS_MP_hPBR: NovaScreen (NVS) Membrane Protein Assay for human Peripheral-type Benzodiazepine Receptor (PBR) (AID 2283331);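 note: hits reduce radioligand binding relative to DMSO baseline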
# Outline: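 Scintillation counts of filter-bound radioligand served as read-out after 1 h chemical dosing of human colonic membrane preparations. Activity was scored as signal loss against DMSO; initial duplicates at 25 uM, confirmatory concentration series afterward.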
# [7] = biological target: human Androgen Receptor (AR), AR (gene 367) (UniProt P10275); assay: NVS_NR_hAR: NovaScreen (NVS) Nuclear Receptor Binding Assay for human Androgen Receptor (AR) (AID 2283332)
# Outline: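 Radioligand competitive binding, scintillation read-out, in cell-free extract from LnCAP, measured 20 h after dosing. Screened first in duplicate at 25 uM, then concentration series for actives; activity fitted against DMSO.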
# [8] = biological target: rat Peripheral-type Benzodiazepine Receptor (PBR), Tspo (gene 24230) (UniProt P16257); assay: NVS_MP_rPBR: NovaScreen (NVS) Membrane Protein Assay for rat Peripheral-type Benzodiazepine Receptor (PBR) (AID 2283335)
# Outline: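 Rat kidney membranes; radioligand binding with displacement, filter-based scintillation counting, 1 h incubation. Primary screen in duplicate at 25 uM, actives followed in concentration series; loss of binding vs DMSO.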
# [9] = biological target: human Constitutive Androstane Receptor (CAR), NR1I3 (gene 9970) (UniProt Q14994); assay: NVS_NR_hCAR_Antagonist: NovaScreen (NVS) Nuclear Receptor Binding Assay for human Constitutive Androstane Receptor Antagonism (CAR) (AID 2283344)
# Outline: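 Cell-free TR-FRET binding read 1 h after dosing, antagonist mode; loss of signal versus DMSO baseline. Primary screen in duplicate at a single 25 uM; actives retested in concentration series.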
# [10] = biological target: bovine Gamma-Aminobutyric Acid Type A Receptor Agonist (GABAR Agonist), GABRA1 (gene 780973) (UniProt P08219); assay: NVS_LGIC_bGABAR_Agonist: NovaScreen (NVS) Ligand-Gated Ion Channel Assay for bovine Gamma-Aminobutyric Acid Type A Receptor Agonist (GABAR Agonist) (AID 2283338)
# Outline: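 Radioligand binding to bovine cerebellar membranes in agonist format, read by filter-based scintillation counting after 1 h. Primary screen in duplicate at 25 uM, with actives followed in concentration series. Gain of signal versus DMSO.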
# [11] = biological target: Small conductance calcium-activated potassium channel protein 1 (Rattus norvegicus) (UniProt P70606); assay: NVS_IC_rKCaCh: NovaScreen (NVS) Ion Channel Assay for rat Potassium Channel, Ca2+ Act., VI (KCaCh) (AID 2283336)
# Outline: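 Radioligand binding to rat forebrain membranes, cell-free, read 1 hour after dosing by filter-based scintillation counting. Compounds first run in duplicate at 25 uM, actives then in concentration series; loss of signal vs DMSO indicates displacement.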
# [12] = NVS_IC_rCaBTZCHL: NovaScreen (NVS) Ion Channel Assay for Calcium Channel, Type L, Benzothiazepine Site (CaBTZCHL) (AID 2283337)
# Outline: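 Scintillation counting of filter-bound radioligand gave the read-out, with reduced binding versus DMSO scored as activity. Membranes came from rat cortex and were read 1.5 h after compound addition. Chemicals were screened first in duplicate at 25 uM.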
# [13] = tested on: guinea pig Histamine Receptor (H2), gene 100729734; assay: NVS_GPCR_gH2: NovaScreen (NVS) G Protein-Coupled Receptor Assay for guinea pig Histamine Receptor (H2) (AID 2283342)
# Outline: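 Radioligand displacement on guinea pig striatal membranes, 1 h after dosing, filter-based scintillation counting; loss of signal versus DMSO. Single-point screen at 25 uM in duplicate, then concentration-response up to 50 uM.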
# [14] = biological target: chimpanzee Androgen Receptor (AR), AR (gene 747460) (UniProt O97775); assay: NVS_NR_cAR: NovaScreen (NVS) Nuclear Receptor Binding Assay for chimpanzee Androgen Receptor (AR) (AID 2283346);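 note: radioligand displacement from AR measured by scintillation counting in a cell-free assay; a loss of bound radioligand signal versus DMSO counts as binding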
# Outline: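 Cell-free competition binding with insect-cell (Sf9/Sf21) extracted chimpanzee AR; scintillation signal from lysate at 72 h. Screened in duplicate at 25 uM, then concentration-response for actives; fitting relative to DMSO.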
# [15] = biological target: rat Glutamate, AMPA Site (AMPA), Gria1 (gene 50592) (UniProt P19490); assay: NVS_LGIC_rAMPA: NovaScreen (NVS) Ligand-Gated Ion Channel Assay for rat Glutamate, AMPA Site (AMPA) (AID 2283324)
# Outline: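 Rat forebrain membranes; radioligand binding read 1 h after dosing by filtration and scintillation counting. Duplicate single-point screen at 25 uM, then concentration-response to 50 uM for threshold hits (e.g. 30% inhibition); loss of signal vs DMSO.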
# [16] = biological target: rat Glutamate, NMDA Agonist Site (GluNMDA), Grin1 (gene 24408) (UniProt P35439); assay: NVS_LGIC_rGluNMDA_Agonist: NovaScreen (NVS) Ligand-Gated Ion Channel Assay for rat Glutamate, NMDA Agonist Site (GluNMDA) (AID 2283327)
# Outline: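 Rat forebrain membranes, radioligand binding in the agonist-site protocol; 1 h after dosing; filter-based scintillation counting. Single-concentration duplicate screen at 25 uM, then concentration-response up to 50 uM for actives; gain-of-signal vs DMSO.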
# human Constitutive Androstane Receptor (CAR), NR1I3 (gene 9970), sequence (Q14994 whole entry, looked up): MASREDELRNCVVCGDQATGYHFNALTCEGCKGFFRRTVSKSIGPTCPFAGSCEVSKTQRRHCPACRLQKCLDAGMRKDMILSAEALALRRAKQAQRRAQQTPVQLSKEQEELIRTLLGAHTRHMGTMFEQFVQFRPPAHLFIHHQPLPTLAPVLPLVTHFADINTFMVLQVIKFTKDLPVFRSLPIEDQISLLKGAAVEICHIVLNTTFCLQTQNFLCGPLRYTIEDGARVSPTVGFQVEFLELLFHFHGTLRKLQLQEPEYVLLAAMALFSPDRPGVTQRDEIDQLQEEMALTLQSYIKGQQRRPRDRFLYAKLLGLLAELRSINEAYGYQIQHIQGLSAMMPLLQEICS
# rat Gamma-Aminobutyric Acid Type A Receptor, Non-Selective (GABAR-NonSelective), Gabra1 (gene 29705), sequence (P62813 whole entry, looked up): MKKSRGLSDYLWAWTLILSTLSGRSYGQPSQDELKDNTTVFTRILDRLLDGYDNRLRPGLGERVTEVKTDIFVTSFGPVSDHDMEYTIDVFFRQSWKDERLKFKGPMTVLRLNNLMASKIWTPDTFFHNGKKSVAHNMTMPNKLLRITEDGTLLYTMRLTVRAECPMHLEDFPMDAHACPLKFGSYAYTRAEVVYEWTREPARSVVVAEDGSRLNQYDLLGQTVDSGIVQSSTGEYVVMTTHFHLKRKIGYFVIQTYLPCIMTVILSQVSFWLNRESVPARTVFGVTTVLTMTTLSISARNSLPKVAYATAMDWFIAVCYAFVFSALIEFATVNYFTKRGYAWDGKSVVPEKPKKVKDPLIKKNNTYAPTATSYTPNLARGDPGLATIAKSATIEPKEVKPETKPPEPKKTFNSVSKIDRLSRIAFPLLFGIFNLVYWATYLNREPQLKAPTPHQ
# human Peripheral-type Benzodiazepine Receptor (PBR), TSPO (gene 706), sequence (P30536 whole entry, looked up): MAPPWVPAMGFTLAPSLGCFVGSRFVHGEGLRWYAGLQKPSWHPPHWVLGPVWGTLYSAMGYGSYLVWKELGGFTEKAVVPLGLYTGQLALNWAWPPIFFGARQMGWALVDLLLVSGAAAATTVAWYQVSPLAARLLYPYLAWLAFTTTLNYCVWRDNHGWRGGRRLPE
# human Androgen Receptor (AR), AR (gene 367), sequence (P10275 whole entry, looked up): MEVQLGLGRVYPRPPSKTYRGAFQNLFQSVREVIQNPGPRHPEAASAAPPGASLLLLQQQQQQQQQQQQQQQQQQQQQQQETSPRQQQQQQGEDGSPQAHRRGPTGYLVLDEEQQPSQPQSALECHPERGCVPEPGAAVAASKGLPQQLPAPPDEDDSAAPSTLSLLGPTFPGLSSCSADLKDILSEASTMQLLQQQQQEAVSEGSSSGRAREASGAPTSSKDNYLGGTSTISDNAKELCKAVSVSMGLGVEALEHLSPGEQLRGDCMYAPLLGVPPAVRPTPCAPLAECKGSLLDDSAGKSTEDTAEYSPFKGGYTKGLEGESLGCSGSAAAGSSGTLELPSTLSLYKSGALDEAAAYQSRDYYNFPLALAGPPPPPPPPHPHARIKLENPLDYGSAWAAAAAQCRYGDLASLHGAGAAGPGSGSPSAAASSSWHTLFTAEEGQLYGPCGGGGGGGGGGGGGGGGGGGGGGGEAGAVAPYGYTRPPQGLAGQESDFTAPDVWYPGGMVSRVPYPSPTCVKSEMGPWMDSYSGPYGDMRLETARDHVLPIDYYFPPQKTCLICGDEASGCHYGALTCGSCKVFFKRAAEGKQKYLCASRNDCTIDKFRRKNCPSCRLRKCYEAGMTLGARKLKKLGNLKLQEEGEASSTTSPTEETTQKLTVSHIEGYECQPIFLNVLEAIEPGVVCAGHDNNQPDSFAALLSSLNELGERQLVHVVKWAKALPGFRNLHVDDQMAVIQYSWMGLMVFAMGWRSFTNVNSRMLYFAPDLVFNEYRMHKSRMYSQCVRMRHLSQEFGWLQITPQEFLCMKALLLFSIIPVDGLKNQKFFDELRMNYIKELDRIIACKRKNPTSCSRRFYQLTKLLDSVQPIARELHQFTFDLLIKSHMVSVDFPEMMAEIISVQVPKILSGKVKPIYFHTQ
# Estrogen receptor (Homo sapiens), sequence (P03372 whole entry, looked up, the tested form may be a part): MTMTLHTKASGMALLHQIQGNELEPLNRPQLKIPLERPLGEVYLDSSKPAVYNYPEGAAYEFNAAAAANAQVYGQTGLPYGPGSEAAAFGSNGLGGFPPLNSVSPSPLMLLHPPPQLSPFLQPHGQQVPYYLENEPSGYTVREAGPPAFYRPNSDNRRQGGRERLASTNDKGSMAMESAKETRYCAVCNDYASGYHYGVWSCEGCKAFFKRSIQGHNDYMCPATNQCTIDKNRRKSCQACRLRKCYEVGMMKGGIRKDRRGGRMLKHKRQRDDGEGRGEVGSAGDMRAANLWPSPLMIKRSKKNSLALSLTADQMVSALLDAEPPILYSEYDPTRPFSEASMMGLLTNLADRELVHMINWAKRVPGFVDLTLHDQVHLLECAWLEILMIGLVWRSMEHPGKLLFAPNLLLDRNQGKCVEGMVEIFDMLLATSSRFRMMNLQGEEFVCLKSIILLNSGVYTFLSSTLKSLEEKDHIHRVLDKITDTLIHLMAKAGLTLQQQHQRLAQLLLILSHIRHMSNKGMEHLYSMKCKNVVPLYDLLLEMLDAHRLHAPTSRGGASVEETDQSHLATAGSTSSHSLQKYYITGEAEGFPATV
# rat Peripheral-type Benzodiazepine Receptor (PBR), Tspo (gene 24230), sequence (P16257 whole entry, looked up): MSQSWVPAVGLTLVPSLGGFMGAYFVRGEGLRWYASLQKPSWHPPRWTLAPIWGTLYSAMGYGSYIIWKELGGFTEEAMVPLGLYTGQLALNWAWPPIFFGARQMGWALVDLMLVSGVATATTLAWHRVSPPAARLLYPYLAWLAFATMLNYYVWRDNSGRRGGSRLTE
# rat Thyrotropin Releasing Hormone Receptor (TRH), Trhr (gene 25570), sequence (Q01717 whole entry, looked up): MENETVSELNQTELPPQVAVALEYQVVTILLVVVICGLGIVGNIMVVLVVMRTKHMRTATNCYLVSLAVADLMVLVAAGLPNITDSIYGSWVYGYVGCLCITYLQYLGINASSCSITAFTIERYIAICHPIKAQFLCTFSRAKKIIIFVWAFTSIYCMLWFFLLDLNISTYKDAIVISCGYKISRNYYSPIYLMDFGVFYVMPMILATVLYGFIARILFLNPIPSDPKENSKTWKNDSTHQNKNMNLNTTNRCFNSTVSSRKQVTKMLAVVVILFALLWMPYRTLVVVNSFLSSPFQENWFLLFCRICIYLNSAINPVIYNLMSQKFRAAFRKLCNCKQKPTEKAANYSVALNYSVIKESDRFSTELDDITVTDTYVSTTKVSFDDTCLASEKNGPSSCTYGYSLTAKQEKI
# chimpanzee Androgen Receptor (AR), AR (gene 747460), sequence (O97775 whole entry, looked up): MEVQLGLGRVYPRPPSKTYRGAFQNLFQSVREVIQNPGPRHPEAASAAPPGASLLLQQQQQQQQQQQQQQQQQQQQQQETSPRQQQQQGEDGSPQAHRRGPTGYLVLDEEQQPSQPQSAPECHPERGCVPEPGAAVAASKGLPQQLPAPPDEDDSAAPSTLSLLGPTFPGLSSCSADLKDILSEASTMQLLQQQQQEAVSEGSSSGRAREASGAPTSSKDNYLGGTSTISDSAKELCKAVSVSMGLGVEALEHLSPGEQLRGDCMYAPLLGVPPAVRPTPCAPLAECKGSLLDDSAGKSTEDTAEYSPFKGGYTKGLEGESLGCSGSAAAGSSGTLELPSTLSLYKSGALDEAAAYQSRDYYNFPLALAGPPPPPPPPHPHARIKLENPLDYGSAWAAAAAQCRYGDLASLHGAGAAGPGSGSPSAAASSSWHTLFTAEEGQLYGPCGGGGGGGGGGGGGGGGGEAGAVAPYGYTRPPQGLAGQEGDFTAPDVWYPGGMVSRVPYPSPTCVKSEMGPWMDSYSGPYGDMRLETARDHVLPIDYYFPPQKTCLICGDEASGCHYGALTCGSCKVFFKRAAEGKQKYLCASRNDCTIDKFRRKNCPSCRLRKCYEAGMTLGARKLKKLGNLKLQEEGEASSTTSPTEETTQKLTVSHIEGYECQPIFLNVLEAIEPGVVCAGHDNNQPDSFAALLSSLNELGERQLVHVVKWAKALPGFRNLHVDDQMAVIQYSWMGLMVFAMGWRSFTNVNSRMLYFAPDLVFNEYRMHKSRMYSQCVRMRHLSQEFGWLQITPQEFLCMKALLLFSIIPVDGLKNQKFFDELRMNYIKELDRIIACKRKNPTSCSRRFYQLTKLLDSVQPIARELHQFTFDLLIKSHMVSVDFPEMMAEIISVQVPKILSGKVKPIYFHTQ
# bovine Estrogen Receptor (ER), ESR1 (gene 407238), sequence (P49884 whole entry, looked up): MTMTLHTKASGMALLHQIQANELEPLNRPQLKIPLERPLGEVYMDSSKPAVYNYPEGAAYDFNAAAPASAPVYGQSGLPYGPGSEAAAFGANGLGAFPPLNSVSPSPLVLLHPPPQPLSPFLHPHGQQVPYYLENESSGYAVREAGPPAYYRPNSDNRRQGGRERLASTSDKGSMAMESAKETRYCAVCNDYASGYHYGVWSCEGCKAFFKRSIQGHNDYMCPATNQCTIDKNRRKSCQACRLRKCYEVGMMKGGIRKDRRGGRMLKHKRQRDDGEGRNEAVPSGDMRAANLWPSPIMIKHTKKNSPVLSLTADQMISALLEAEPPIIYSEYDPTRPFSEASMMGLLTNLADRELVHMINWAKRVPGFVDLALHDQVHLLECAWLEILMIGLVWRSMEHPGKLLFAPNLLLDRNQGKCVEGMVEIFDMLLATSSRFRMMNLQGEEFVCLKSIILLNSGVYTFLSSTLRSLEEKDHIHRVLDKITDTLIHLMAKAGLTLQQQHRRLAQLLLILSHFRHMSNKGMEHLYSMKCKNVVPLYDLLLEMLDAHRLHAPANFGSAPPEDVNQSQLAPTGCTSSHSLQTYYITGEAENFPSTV
smiles,measurement,setting,value
CCOC(=O)C(C)Oc1ccc(Oc2cnc3cc(Cl)ccc3n2)cc1 (configuration not stated),outcome,[1],inactive
same,outcome,[2],inactive
same,outcome,[3],inactive
same,outcome,[4],inactive
O=C(c1ccccc1)C1CCCCC1,outcome,[5],inactive
same,outcome,[2],inactive
same,outcome,[3],inactive
same,outcome,[4],inactive
CCCN(CCC)C(=O)SCC,outcome,[6],inactive
same,outcome,[7],inactive
same,AC50,[8],25 µM (active)
same,outcome,[8],inactive
same,outcome,[9],inactive
same,outcome,[4],inactive
COc1nc(C)nc(NC(=O)NS(=O)(=O)c2ccccc2OCCCl)n1,outcome,[6],inactive
same,AC50,[8],21.8 µM (active) and 9.77 µM (active)
same,outcome,[10],inactive
CCCCC(CC)CN1C(=O)C2C3C=CC(C3)C2C1=O (configuration not stated),outcome,[5],inactive
same,outcome,[6],inactive
same,AC50,[9],12.3 µM (active)
same,outcome,[2],inactive
same,outcome,[4],inactive
COC(=O)CSc1cc(N=c2sc(=O)n3n2CCCC3)c(F)cc1Cl,outcome,[1],inactive
same,outcome,[6],inactive
same,outcome,[8],inactive
C[C@]12CC[C@@H]3c4ccc(O)cc4C[C@@H](CCCCCCCCCS(=O)CCCC(F)(F)C(F)(F)F)[C@H]3[C@@H]1CC[C@@H]2O (some centres not stated),outcome,[5],inactive
same,outcome,[6],inactive
same,outcome,[7],inactive
same,outcome,[11],inactive
same,AC50,[12],1.45 µM (active)
same,outcome,[13],inactive
same,outcome,[2],inactive
same,AC50,[14],15.5 µM (active)
same,outcome,[14],inactive
CCCCCOC(=O)COc1cc(N2C(=O)C3=C(CCCC3)C2=O)c(F)cc1Cl,outcome,[15],inactive
same,AC50,[6],2.72 µM (active)
same,AC50,[8],1.23 µM (active)
same,outcome,[3],inactive
same,outcome,[4],inactive
c1ccc(Nc2ccccc2)cc1,outcome,[1],inactive
CN(C)C(=O)Nc1ccc(Cl)c(Cl)c1,AC50,[6],19.9 µM (active)
same,AC50,[8],8.92 µM (active)
same,AC50,[14],25 µM (active)
same,outcome,[4],inactive
COC(=O)c1ccccc1S(=O)(=O)NC(=O)Nc1nc(OC(F)F)cc(OC(F)F)n1,outcome,[5],inactive
CC(C)(C)[C@@H](O)[C@@H](Cc1ccc(Cl)cc1)n1cncn1,outcome,[16],inactive
CCNc1nc(N)nc(Cl)n1,outcome,[6],inactive
same,outcome,[8],inactive
Oc1ccc(C(c2ccc(O)cc2)C(Cl)(Cl)Cl)cc1,outcome,[15],inactive
same,outcome,[6],inactive
same,AC50,[8],4.65 µM (active)
same,AC50,[14],6.15 µM (active)
O=C(c1ccc(O)cc1O)c1ccc(O)cc1O,outcome,[5],inactive
same,AC50,[7],1.39 µM (active)
same,AC50,[14],2.73 µM (active)
same,AC50,[3],59.6 nM (active) [middle of 4 runs]
same,AC50,[4],7.6 µM (active) and 7.51 µM (active) and 9.91 µM (active)
